Experiment [1] addresses Tyrosine-protein kinase SYK (Homo sapiens) (UniProt P43405). Particulars: at 10 µM.
Experiment [2] has as its target T1, Mitogen-activated protein kinase kinase kinase 7 (Homo sapiens) (UniProt O43318).
T1 sequence (whole entry): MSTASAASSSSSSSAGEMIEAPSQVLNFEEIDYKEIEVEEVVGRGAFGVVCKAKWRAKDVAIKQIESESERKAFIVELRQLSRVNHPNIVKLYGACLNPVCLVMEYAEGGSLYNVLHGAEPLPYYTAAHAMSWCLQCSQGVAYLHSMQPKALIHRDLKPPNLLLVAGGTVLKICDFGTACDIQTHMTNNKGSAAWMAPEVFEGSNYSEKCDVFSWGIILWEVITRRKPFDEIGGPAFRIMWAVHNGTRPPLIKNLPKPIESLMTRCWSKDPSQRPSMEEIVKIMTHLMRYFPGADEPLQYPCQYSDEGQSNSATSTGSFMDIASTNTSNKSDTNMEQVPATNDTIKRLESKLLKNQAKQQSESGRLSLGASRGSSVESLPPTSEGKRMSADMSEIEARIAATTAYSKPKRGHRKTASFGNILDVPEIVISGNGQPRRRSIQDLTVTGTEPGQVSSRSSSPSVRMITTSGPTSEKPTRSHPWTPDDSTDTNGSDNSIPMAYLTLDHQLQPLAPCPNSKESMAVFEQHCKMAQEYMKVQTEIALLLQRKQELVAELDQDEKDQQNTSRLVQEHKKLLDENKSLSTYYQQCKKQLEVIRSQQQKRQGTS
Particulars: at 1 µM.

The target in experiment [3] is T1, Mitogen-activated protein kinase kinase kinase 7 (Homo sapiens). Conditions: at 10 µM.
Experiment [4] deals with T2, Serine/threonine-protein kinase TAO1 (Homo sapiens) (UniProt Q7L7X3).
T2 sequence (whole entry): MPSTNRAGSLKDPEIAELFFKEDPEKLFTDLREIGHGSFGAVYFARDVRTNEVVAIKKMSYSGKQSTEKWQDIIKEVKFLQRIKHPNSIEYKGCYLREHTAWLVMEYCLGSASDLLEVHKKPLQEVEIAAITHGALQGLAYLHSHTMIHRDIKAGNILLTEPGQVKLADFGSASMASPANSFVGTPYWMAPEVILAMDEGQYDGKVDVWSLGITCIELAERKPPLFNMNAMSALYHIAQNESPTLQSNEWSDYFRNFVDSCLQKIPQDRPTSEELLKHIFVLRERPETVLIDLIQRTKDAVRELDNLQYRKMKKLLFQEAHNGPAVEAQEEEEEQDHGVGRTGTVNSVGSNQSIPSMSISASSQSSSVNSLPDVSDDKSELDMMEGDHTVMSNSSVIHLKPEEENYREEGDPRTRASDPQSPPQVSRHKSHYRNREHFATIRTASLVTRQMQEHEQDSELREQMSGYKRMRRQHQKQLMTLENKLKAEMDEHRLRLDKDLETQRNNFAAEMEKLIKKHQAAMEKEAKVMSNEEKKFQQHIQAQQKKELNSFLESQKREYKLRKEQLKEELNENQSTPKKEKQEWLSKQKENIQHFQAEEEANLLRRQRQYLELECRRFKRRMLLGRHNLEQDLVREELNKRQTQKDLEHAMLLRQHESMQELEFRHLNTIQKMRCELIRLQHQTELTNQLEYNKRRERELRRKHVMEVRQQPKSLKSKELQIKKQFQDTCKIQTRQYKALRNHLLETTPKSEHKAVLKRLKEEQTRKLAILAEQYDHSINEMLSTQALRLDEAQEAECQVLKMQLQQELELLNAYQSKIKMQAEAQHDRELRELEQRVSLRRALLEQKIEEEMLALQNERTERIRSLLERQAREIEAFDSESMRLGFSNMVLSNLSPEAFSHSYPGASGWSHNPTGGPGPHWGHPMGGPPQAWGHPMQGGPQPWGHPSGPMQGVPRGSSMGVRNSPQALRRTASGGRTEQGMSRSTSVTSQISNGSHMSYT
Conditions: at 1 µM.

The target of experiment [5] is T2, Serine/threonine-protein kinase TAO1 (Homo sapiens). Particulars: at 10 µM.
Experiment [6] concerns the target T3, Serine/threonine-protein kinase TAO2 (Homo sapiens) (UniProt Q9UL54).
T3 sequence (whole entry): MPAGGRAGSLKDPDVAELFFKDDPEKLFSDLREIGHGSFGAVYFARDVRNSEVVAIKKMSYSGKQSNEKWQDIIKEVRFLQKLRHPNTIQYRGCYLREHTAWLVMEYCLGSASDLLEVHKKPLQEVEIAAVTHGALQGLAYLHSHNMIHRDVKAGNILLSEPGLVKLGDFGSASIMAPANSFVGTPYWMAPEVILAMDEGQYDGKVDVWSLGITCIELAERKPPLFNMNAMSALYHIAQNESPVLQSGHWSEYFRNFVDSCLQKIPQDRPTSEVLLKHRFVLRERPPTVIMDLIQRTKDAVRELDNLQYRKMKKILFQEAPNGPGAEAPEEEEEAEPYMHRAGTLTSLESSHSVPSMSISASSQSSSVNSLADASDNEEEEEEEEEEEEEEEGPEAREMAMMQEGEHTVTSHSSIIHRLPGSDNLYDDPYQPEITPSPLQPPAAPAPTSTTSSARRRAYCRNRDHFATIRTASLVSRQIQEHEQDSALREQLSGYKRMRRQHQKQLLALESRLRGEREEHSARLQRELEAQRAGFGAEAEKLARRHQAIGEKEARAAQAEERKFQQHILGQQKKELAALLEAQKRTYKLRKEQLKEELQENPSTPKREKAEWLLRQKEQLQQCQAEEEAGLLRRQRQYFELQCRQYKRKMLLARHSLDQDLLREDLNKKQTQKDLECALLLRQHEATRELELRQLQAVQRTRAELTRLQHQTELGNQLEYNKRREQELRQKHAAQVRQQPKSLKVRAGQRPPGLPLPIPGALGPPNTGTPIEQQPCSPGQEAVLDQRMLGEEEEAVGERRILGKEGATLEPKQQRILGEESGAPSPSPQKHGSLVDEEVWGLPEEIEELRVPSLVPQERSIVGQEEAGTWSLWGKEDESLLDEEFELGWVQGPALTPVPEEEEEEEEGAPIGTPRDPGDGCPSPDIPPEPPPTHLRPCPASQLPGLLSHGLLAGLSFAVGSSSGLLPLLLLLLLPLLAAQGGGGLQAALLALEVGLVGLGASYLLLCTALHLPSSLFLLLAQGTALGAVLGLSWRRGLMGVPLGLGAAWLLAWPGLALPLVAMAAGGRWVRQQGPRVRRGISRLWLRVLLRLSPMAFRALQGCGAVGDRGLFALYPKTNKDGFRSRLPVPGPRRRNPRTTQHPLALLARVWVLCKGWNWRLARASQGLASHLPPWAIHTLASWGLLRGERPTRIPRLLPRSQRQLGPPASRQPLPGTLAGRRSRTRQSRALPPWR
Conditions: at 1 µM.

Experiment [7] concerns the target T3, Serine/threonine-protein kinase TAO2 (Homo sapiens). Conditions: at 10 µM.
In experiment [8] the target is T4, Serine/threonine-protein kinase TAO3 (Homo sapiens) (UniProt Q9H2K8).
T4 sequence (whole entry): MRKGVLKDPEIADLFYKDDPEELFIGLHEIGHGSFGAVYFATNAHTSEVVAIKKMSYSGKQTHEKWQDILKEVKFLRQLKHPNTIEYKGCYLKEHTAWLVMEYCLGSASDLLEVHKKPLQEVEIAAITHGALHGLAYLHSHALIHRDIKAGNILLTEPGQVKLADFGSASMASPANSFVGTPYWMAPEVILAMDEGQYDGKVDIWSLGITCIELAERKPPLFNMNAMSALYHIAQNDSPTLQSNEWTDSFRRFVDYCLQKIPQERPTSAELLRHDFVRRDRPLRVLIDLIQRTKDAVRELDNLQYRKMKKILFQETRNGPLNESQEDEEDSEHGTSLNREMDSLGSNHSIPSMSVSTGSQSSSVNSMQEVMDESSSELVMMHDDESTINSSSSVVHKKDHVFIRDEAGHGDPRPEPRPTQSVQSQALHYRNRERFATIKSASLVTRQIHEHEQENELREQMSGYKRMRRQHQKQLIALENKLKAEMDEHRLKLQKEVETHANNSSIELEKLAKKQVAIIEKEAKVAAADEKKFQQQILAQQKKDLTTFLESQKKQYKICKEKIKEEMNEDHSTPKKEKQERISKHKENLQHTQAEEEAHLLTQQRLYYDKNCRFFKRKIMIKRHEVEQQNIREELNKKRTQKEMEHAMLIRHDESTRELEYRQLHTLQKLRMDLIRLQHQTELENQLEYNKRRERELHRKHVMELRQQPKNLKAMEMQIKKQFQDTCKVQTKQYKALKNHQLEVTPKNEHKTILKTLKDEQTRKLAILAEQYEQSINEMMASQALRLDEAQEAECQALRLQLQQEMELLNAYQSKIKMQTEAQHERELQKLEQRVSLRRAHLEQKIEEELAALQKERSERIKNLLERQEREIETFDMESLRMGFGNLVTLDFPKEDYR
Particulars: at 1 µM.

Experiment [9] has as its target T4, Serine/threonine-protein kinase TAO3 (Homo sapiens). Conditions: at 10 µM.
For experiment [10], the target named is T5, Serine/threonine-protein kinase TBK1 (Homo sapiens) (UniProt Q9UHD2).
T5 sequence (whole entry): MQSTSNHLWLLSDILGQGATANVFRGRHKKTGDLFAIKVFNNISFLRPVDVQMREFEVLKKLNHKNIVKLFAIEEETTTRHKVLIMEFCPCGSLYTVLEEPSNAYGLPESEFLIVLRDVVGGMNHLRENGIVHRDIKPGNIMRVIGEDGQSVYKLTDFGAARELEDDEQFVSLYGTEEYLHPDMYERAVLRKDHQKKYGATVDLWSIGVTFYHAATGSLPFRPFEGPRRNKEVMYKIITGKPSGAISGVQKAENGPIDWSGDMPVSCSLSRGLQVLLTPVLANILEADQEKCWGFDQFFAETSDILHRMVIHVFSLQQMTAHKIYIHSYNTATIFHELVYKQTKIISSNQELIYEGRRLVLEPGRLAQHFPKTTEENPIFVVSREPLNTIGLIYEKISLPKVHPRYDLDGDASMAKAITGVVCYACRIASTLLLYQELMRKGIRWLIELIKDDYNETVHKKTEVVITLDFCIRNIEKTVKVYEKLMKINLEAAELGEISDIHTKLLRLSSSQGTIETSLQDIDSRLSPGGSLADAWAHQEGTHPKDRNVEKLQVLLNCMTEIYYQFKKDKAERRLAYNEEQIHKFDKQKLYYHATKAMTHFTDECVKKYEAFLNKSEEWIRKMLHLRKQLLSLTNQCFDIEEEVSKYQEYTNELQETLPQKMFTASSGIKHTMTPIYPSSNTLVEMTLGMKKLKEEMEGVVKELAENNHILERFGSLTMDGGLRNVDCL
Conditions: at 1 µM.

In the case of `CCN(CC)CCCCN1c2ccccc2Oc2ccc(Cl)cc21`, the residual activity was 93% in [1]; 97% in [2]; 90% in [3]; 117% in experiment [4]; 100% in experiment [5]; 100% in experiment [6]. The residual activity in [7] worked out at 92%; in experiment [8], 101%; in experiment [9], 96%; in [10], 91%.

For the origin of these results see ChEMBL document CHEMBL2218924, “A broad activity screen in support of a chemogenomic map for kinase signalling research and drug discovery” (Biochem J, 2013).
